# HT1080NT lethal: kills 2HG-producing HT-1080-NT fibrosarcoma cells; HT-1080-NT fibrosarcoma viability, CellTiter-Glo ATP luminescence, 48 h; Potency, µM (doses to about 46.1 µM), for inactives: at the highest dose activity, negative = less viability, actives largely listed as cytotoxic; actives 1.6% (n = 360,000);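 also: NT is the 2HG producing partner of a matched IDH1 knockdown line; 0% = DMSO-treated cells and -100% = media-only wells without cells; nearly all actives have a fitted effect of over 55% in size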
#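 Viability of the 2HG-overproducing fibrosarcoma line after 48 hours of compound exposure at 37 degrees C was determined by luminescence with CellTiter-Glo, and concentration-effect curves were then fitted and categorized.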
# HepG2 tox: kills HepG2 cells in TGF-b inhibitor counter-screen. Potency, µM (doses to about 46.1 µM), inactives show at the top dose activity change, negative = cytotoxicity, most hits filed as cytotoxic. HepG2 CAGA-GFP viability, ATP luminescence, 18 h. actives 0.76% (n = 410,000)
#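 CellTiter-Glo luminescence gave cytotoxicity after 18 hours at 37 degrees C. The cells were HepG2 CAGA-GFP in 1% FBS DMEM, stimulated with 500 pg/mL TGF-beta after compound addition. %Activity was normalised to no-cell wells (complete cell-killing) and DMSO (no toxicity), and curves were fitted and classified.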
# TDP1 cell noCPT: qHTS for Inhibitors of human tyrosyl-DNA phosphodiesterase 1 (TDP1): qHTS in cells in absence of CPT | actives 15% (n = 420,000) | Potency, µM (highest dose often 46.2 µM), for inactives: top-dose activity change, negative = growth inhibition, most hits filed as inhibitors | AID 686978, 2013 | DT40 Tdp1-/- hTDP1 cells, no CPT, ATP luminescence, 48 h; also: % is scaled to controls: 0 for no effect and ±100 for the full control effect; nearly all actives have a fitted effect of over 55% in size
#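 DT40 Tdp1-/-;hTDP1 cells, no CPT (DMSO vehicle only), 400 cells/well; compounds pin-transferred; ≥48 hr, 37 °C; CellTiter-Glo 30 min RT dark, luminescence read.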
# TDP1 cell CPT: growth inhibition of DT40 Tdp1-/-;hTDP1 cells with camptothecin (screen for TDP1 inhibitors). chicken DT40 Tdp1-/-;hTDP1 cells + 20 nM CPT, ATP luminescence, 48 h. actives 12% (n = 420,000). Potency, µM (doses to about 46.2 µM), for the others: at the top dose activity change, negative = growth inhibition, actives largely listed as inhibitors; also: % is scaled to controls: 0 for no effect and ±100 for the full control effect; nearly all actives have a fitted effect of over 55% in size
#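 Chicken DT40 Tdp1-/- cells stably complemented with human TDP1 were seeded at 400 cells/well in medium containing 20 nM camptothecin, exposed to pin-transferred compounds, and grown at 37 °C for at least 48 hr. Viability was read as ATP luminescence.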
# TGFb SMAD3 inh: inhibitors of TGF-b signaling | HepG2 CAGA-GFP TGF-b/SMAD3 reporter, GFP fluorescence, 18 h; TGF-beta stimulated, 500 pg/mL final | Potency, µM (titrated, usually from 46.1 µM), for inactives: at the highest dose activity, negative = inhibition, hits mostly inhibitors | AID 588855 | actives 1.2% (n = 410,000); also: % is scaled to controls: 0 for no effect and ±100 for the full control effect; nearly all actives have a fitted effect of over 65% in size
#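 HEPG2 CAGA-GFP reporter cells (1000/well, DMEM with 1% FBS) received compounds, then recombinant TGF-beta at 500 pg/mL final for 18 hours at 37 degrees C. Per-cell GFP summed per well was normalised to unstimulated and stimulated DMSO controls before curve fitting.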
# HT1080 IDH1KD tx: kills HT-1080 cells with IDH1 knockdown | Potency, µM (highest dose often 46.1 µM), for inactives: at the top dose activity, negative = toxicity, actives largely listed as cytotoxic | actives 2% (n = 360,000) | HT-1080 IDH1 knockdown viability, ATP luminescence, 48 h;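 also: 0% = DMSO wells and -100% = cell-free medium wells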
#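 Knockdown cells (IDH1KD HT-1080) received compounds 2 h after plating at 750 cells/well and were kept 48 h at 37 °C in 5% FBS RPMI. A CellTiter-Glo luminescence read gave % activity for curve fitting.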
# An asterisk follows results filed as active; ? = inconclusive; · = no result given; [ ] = remark or other dose. The list is not random: actives were taken first. Their share in the collection is about 17%. Calls follow the shape of the dose curve; as a rule, active = well fitted curve in the direction sought with a large enough effect; inconclusive = small, poorly fitted or top-dose-only effect, or another doubt; inactive = no such curve, though single readings can be large; an effect the other way counts as inactive or inconclusive. Potency is read from the fitted curve at half-maximal effect.
SMILES,HT1080NT lethal,HepG2 tox,TDP1 cell noCPT,TDP1 cell CPT,TGFb SMAD3 inh,HT1080 IDH1KD tx
COc1cc([C@@H]2c3cc4c(cc3[C@@H](O)[C@H]3COC(=O)[C@H]23)OCO4)cc(OC)c1O,·,·,0.112µM*,0.1µM*,·,·
C/C(=N\N1CCCCCC1)c1c(O)n(-c2ccc(Cl)cc2)c(=O)[nH]c1=O,?,-21.1%,20.6µM*,?,0.1%,15.6%
CC(C)CN1CCC2(CC1)CCN(S(C)(=O)=O)CC2,·,·,9.2%,?,·,·
c1ccc(-c2nc(N3CCOCC3)s[n+]2-c2ccccc2)cc1,8.2%,-12.9%,?,14.6µM*,-6.8%,16.8%
CC1OC(NCCc2ccccc2)C(O)C(O)C1O (configuration not stated),13.2%,2.1%,4.7%,-3.8%,-1.2%,16.0%
CCN1C[C@]2(C)CC[C@H](O)[C@]34C1[C@H](C[C@H]23)[C@@]1(O)C[C@H](OC)[C@H]2C[C@@H]4[C@@H]1C2O (some centres not stated),?,-0.8%,-1.8%,-6.2%,16.4%,-2.3%
COc1ccc(Cl)cc1C(=O)Nc1ccc([N+](=O)[O-])cc1Cl,·,3.0%,-10.7%,?,7.5%,·
COc1ccc(-c2cc3nc(NCc4ccc(N(C)C)cc4)n(C)c(=O)c3s2)cc1OC,0.2%,3.5%,-24.9%,?,?,-6.0%
CCOC(=O)[C@]12Cc3cc(OC)ccc3[C@H]1N(C)C(=O)c1cc(OC)ccc12,?,·,16.4µM*,?,·,?
CCOC(=O)[C@]12Cc3cc(C)ccc3[C@H]1N(C1CCCCC1)C(=O)c1ccccc12,3.66µM*,·,2.91µM*,2.31µM*,·,3.66µM*
CCN1CCN(C(=O)COc2ccc3oc4c(c3c2)CCCC4)CC1,-2.6%,-34.3%,20.6µM*,?,-11.7%,-22.3%
CCOC(=O)C1(C)CCN1C(=O)c1cc(OC)c(OC)c(OC)c1 (configuration not stated),15.5%,-29.1%,?,?,-12.7%,16.1%
C=CCn1c(O)c(C(C)=NCCc2c[nH]c3ccccc23)c(=O)[nH]c1=O,27.3%,8.9%,-8.4%,18.4%,7.1%,20.1%
O=C(Nc1ncccc1O)c1ccc(S(=O)(=O)NCc2ccco2)cc1,-2.4%,-7.6%,23.1µM*,20.6µM*,0.2%,-21.0%
CCOC(=O)[C@]12Cc3cc(C)ccc3[C@H]1N(CCC(=O)OC)C(=O)c1ccccc12,16.4µM*,·,16.4µM*,23.1µM*,·,13µM*
Clc1ccc(-c2nc3ccc(Cl)cn3c2CN2CCCCC2)cc1,15.8%,0.6%,16.4µM*,?,0.0%,12.0%
O=C(O)c1cc(Oc2ccc(C(F)(F)F)cc2Cl)ccc1[N+](=O)[O-],9.7%,4.4%,8.1%,-0.3%,2.9%,-0.9%
COc1cccc(C(c2nnnn2C2CCCCC2)N2CCC3(CC2)C(=O)NCN3c2ccccc2)c1OC (configuration not stated),?,-3.3%,?,?,22.4µM*,?
Cc1nc2ccccc2c(=O)n1-c1ccccc1[N+](=O)[O-],-1.6%,-10.3%,-16.4%,0.6%,0.6%,2.2%
CCC1(C(=O)c2ccc(C)cc2)C2c3ccccc3OC(=O)C21C(=O)O (configuration not stated),24.8%,1.8%,2.3%,-13.7%,-12.9%,9.3%
O=C(Nc1ccc2nc(-c3cccs3)c(-c3cccs3)nc2c1)N1CCCCC1,·,5.9%,11.2µM*,8.91µM*,2.0%,·
C/C=C1/CN2CC[C@]34C(=C(C=O)[C@@H]1C[C@H]23)Nc1c(O)cccc14,·,·,-14.4%[9.04 µM],-8.0%[9.04 µM],·,·
COC(=O)C1=C(c2ccc(F)cc2OCc2ccccc2)C[C@@H]2CC[C@H]1N2C(=O)NCc1ccc([N+](=O)[O-])cc1,-8.7%,4.2%,?,?,?,-18.9%
COc1ccccc1-n1c(-c2ccccc2)nc2ccccc2c1=O,-9.7%,1.4%,?,16.4µM*,-12.2%,-14.5%
CN(C)c1ccc(P(=O)(Nc2ccc([N+](=O)[O-])cc2)N2CCOCC2)c(NC(=O)c2cccs2)c1 (configuration not stated),-11.0%,-16.0%,-21.3%,-22.0%,?,-3.7%

# Source: PubChem BioAssay (National Center for Advancing Translational Sciences (NCATS))
